Compounds with a hit are over-represented: about 19% of the library has one in this group of screens.
KB-3-1 tox = qHTS assay for MDR1-selective chemotherapeutics: Primary screen using the parental adenocarcinoma cell KB-3-1; KB-3-1 viability, CellTiter-Glo ATP luminescence, 72 h; Potency, µM (top dose mostly 46.1 µM), actives largely listed as cytotoxic; 400,000 compounds, 1.4% hits; AID 1347075, 2019; note: nearly all actives have a fitted effect of over 60% in size
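Here the drug-naive KB-3-1 line serves as comparator for MDR sub-line selectivity; cells received compound titrations, 72 h at 37 °C, then CellTiter-Glo readout.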
HT1080-NT tox = qHTS for induction of synthetic lethality in tumor cells producing 2HG: qHTS for the HT-1080-NT fibrosarcoma cell line. HT-1080-NT fibrosarcoma viability, CellTiter-Glo ATP luminescence, 48 h. Potency, µM (series often up to 46.1 µM), without a hit: top-dose activity, negative = less viability, usual class: cytotoxic. 360,000 compounds, 1.6% hits;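 note: NT is the 2HG producing partner of a matched IDH1 knockdown line; 0% = DMSO-treated cells and -100% = media-only wells without cells; nearly all actives have a fitted effect of over 55% in size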
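750 cells/well, RPMI + 5% FBS; 2 h settle, compound pin-transfer, 48 h at 37 degrees C. CellTiter-Glo 10 min RT, luminescence. Normalized to DMSO and media-only wells.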
HT1080 IDH1KD tx = qHTS for induction of synthetic lethality in tumor cells producing 2HG: qHTS for the HT-1080-IDH1KD cell line. Potency, µM (titrated, usually from 46.1 µM), without a hit: top-dose activity, negative = toxicity, usual class: cytotoxic. HT-1080 IDH1 knockdown viability, ATP luminescence, 48 h. AID 686971, 2013. 360,000 compounds, 2% hits;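 note: 0% = DMSO wells and -100% = cell-free medium wells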
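In this qHTS, HT-1080 cells depleted of IDH1 are exposed for 48 h at 37 °C to compound titrations. Toxicity is scored from CellTiter-Glo luminescence, with DMSO as full viability and medium alone as none.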
KB-V1 MDR tox = qHTS assay for MDR1-selective chemotherapeutics: Primary screen using the drug-selected MDR subline cells KB-V1. KB-V1 MDR cells viability, CellTiter-Glo, 72 h. Potency, µM (series often up to 46.1 µM), hits mostly cytotoxic. 400,000 compounds, 3.4% hits; note: nearly all actives have a fitted effect of over 60% in size
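KB-V1, DMEM (no phenol red) + 10% FBS; cpd pin-transferred, titration series; 72 h, 37 degrees C; CellTiter-Glo, luminescence. Data normalized, curve-fit.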
DT40 TDP1 no CPT = qHTS for Inhibitors of human tyrosyl-DNA phosphodiesterase 1 (TDP1): qHTS in cells in absence of CPT | DT40 Tdp1-/- hTDP1 cells, no CPT, ATP luminescence, 48 h | Potency, µM (doses to about 46.2 µM), for inactives: at the highest dose activity change, negative = growth inhibition, usual class: inhibitors | 420,000 compounds, 15% hits; note: nearly all actives have a fitted effect of over 55% in size
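Camptothecin absent (DMSO only). Human TDP1-complemented DT40 knockout cells, 400 cells/well, 37 °C for minimum 48 hr; ATP measured via CellTiter-Glo, 30 min dark incubation, luminescence.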
DT40 TDP1 CPT = qHTS for Inhibitors of human tyrosyl-DNA phosphodiesterase 1 (TDP1): qHTS in cells in presence of CPT. chicken DT40 Tdp1-/-;hTDP1 cells + 20 nM CPT, ATP luminescence, 48 h. Potency, µM (doses to about 46.2 µM), without a hit: at the top dose activity change, negative = growth inhibition, hits mostly inhibitors. 420,000 compounds, 12% hits; note: nearly all actives have a fitted effect of over 55% in size
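Chicken DT40 Tdp1-/- cells complemented with human TDP1, 400 cells/well, exposed to compounds plus 20 nM camptothecin for at least 48 h at 37 C; viability read as ATP content by CellTiter-Glo luminescence.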
* marks the source's active call; other numbers are inactive results; i = inactive; ? = inconclusive; nt = not tested or not shown; [ ] = another dose, or the depositor's remark. Calls come from the whole dose curve; as a rule, active = well fitted curve in the direction sought with a large enough effect; inconclusive = small, poorly fitted or top-dose-only effect, or another doubt; inactive = no such curve, though single readings can be large; an effect the other way counts as inactive or inconclusive. Unless noted, % is set by controls: 0 for no effect and ±100 for the full control effect; potency is the fitted concentration of half-maximal effect.

SMILES | KB-3-1 tox | HT1080-NT tox | HT1080 IDH1KD tx | KB-V1 MDR tox | DT40 TDP1 no CPT | DT40 TDP1 CPT
CCC(=O)N1CCc2cc(S(=O)(=O)NC(C(=O)NCCc3ccc(Cl)cc3)C(C)C)ccc21 (centres undefined) | i | nt | nt | i | -10% | -17%
CC(=O)N1CC(C)Oc2ccc(S(=O)(=O)NC(CC(=O)O)c3ccccc3)cc21 (centres undefined) | i | 9% | 9% | i | 25% | -1%
Cc1ccc(S(=O)(=O)Nc2ccc(C(=O)Nc3cc(C)on3)cc2)cc1 | i | 26% | 10% | i | -15% | 3%
COc1ccc(C(=O)OCc2cc(C)ccc2C)cc1S(=O)(=O)N1CCCC1 | i | -6% | -1% | 5.2µM* | ? | ?
COc1ccccc1NC(=O)CN1CCN(Cc2ccccc2)CC1 | i | 9% | 1% | 10µM* | 0% | -1%
COc1cc(-c2nnc(COC(=O)c3ccc([N+](=O)[O-])o3)o2)cc(OC)c1OC | i | -4% | -11% | i | ? | ?
CCC(=O)N1CCc2cc(Br)cc(S(=O)(=O)N(C)c3ccc(OC)cc3OC)c21 | ? | ? | ? | i | 18µM* | 18µM*
O=c1[nH]c2ccccc2c(O)c1-c1ccccc1[N+](=O)[O-] | i | 19% | -8% | i | -13% | ?
COc1ccc(-n2cc(-c3ccccc3)c3c(N4CCCC(C)C4)ncnc32)cc1 (centres undefined) | nt | nt | nt | nt | 10µM* | 16µM*
Cc1cc(C)c(C(=O)Cn2cnc3cc([N+](=O)[O-])ccc3c2=O)cc1C | i | 12% | 2% | i | 18µM* | ?
Cc1ccc(C)c(Cn2c(=O)n(CCCC(=O)NCc3ccc4c(c3)OCO4)c(=O)c3sccc32)c1 | nt | nt | nt | nt | 15µM* | ?
NC(c1ccccc1)c1cccs1 (centres undefined) | i | 8% | 12% | i | -19% | -21%
Clc1ccccc1Cc1cn2cc(-c3ccccc3)nc2s1 | i | nt | nt | ? | ? | ?
COc1cc(Nc2ccc(C)cc2)c([N+](=O)[O-])nc1[N+](=O)[O-] | ? | 3.2µM* | 3.2µM* | 5.8µM* | 2.6µM* | 2.1µM*
COCCCN1C(=O)C(CC(=O)NC2CC2)CC(C(=O)N2CCOCC2)=C1C (centres undefined) | i | -2% | 16% | ? | -7% | -14%
COc1ccccc1-n1c(-c2ccccc2)c[nH]c1=S | i | 0% | 1% | i | 16µM* | 18µM*
COc1ccccc1NC(=O)Nc1ccc(C(=O)N2CCCCC2)cc1 | i | ? | ? | ? | 21µM* | ?
COc1ccccc1NC(=S)NNC(=S)Nc1ccc(OC(F)F)cc1 | i | -7% | ? | i | 21µM* | ?
COc1ccc(Cl)cc1NC(=O)CN(C)C(=O)CN1C(=O)NC(C)(c2ccc3ccccc3c2)C1=O (centres undefined) | 10µM* | ? | ? | ? | 15µM* | ?
COc1ccc(NS(=O)(=O)c2cc(NC(=O)c3ccccn3)ccc2OC)cc1Br | i | -8% | -9% | i | -4% | ?
CCC(=O)OCCCNc1nc(-c2ccc(Cl)cc2)nc2ccccc12 | i | nt | nt | i | ? | ?
C[C@@H](OC(=O)c1[nH]cnc1C(=O)N1CCN(C(=O)OC(C)(C)C)CC1)c1ccccc1 | i | 9% | 9% | i | -18% | ?
CCOC(=O)C(CC)Sc1nc2c(c(=O)[nH]c(=O)n2C)n1C/C=C(/C)Cl (centres undefined) | i | -19% | -10% | ? | 13µM* | 7.3µM*
O=C(Nc1ccccc1-c1ccccc1)c1ccc(=O)[nH]n1 | i | ? | ? | i | -25% | -27%
CCOc1ccc(C(=O)c2cn(CC(=O)Nc3cccc(OC)c3)c3cc4c(cc3c2=O)OCCO4)cc1 | ? | nt | nt | i | ? | -26%
SMILES | KB-3-1 tox | HT1080-NT tox | HT1080 IDH1KD tx | KB-V1 MDR tox | DT40 TDP1 no CPT | DT40 TDP1 CPT
Cc1ccccc1NC(=O)CSc1ccc(-c2ccccn2)nn1 | ? | 13% | -1% | ? | ? | ?
Cc1cc(NC(=O)CSc2nccn2-c2cccc(F)c2)no1 | i | 13% | 8% | 16µM* | ? | ?
Cc1c(NC(=O)c2cc([N+](=O)[O-])ccc2N2CCOCC2)cccc1-c1nc2ccccc2o1 | ? | nt | nt | i | 26µM* | ?
COCCNc1nc(-c2ccccc2CN(C)C)nc2ccccc12 | nt | nt | nt | nt | 12µM* | ?
CC1(C(=O)NCc2cccc(C(F)(F)F)c2)CCN1Cc1ccc(-c2ccccc2)o1 (centres undefined) | i | ? | ? | ? | ? | ?
Cc1cccc(Nc2ncc(NC(=O)c3cccc(F)c3)c(Nc3cccc(C)c3)n2)c1 | i | nt | nt | i | 5.8µM* | 7.3µM*
Cc1cccc(C(c2sc3nc(-c4ccco4)nn3c2O)N2CCOCC2)c1 (centres undefined) | i | nt | nt | ? | -23% | 0%
CCN(CC)c1ccc(/C=N/NC(=O)c2c[nH]c3ccccc23)cc1 | i | ? | -29% | i | 23µM* | ?
CC(=O)Nc1cc(-c2ccc(N(C)C)cc2)cn2c(-c3ccc(F)c(Cl)c3)cnc12 | i | ? | ? | i | 15µM* | 18µM*
CCOC(=O)Nc1cccc(OCC(=O)Nc2ccc3c(c2)CCC3)c1 | i | 1% | 0% | i | 23µM* | ?
COc1ccc(Cl)cc1NC(=O)CN(c1cccc(C)c1C)S(=O)(=O)c1ccccc1 | i | nt | nt | i | 23µM* | 23µM*
CN1CCN([C@@H]2CS(=O)(=O)N[C@H]2COCc2ccccc2)CC1 | i | 13% | 11% | i | 0% | 6%
O=C(CCCCCN1C(=O)c2ccccc2C1=O)Nc1ccccc1 | i | 6% | 9% | i | -22% | 2%
CCc1sc(C(=O)Nc2ccc(OC)c(S(=O)(=O)N3CCOCC3)c2)cc1C | i | -1%[9.24 µM] | -11% | i | ? | ?
CCCCn1c(=NC(=O)c2ccco2)c(C(=O)OCC)cc2c(=O)n3ccccc3nc21 | i | -6% | -12% | i | 23µM* | ?
